Assay in all cases: NCI-60 one-dose screen, 48 h (100 = growth as untreated, 0 = no growth, -100 = all killed)
Holding throughout (conditions): 10 µM unless noted

In test [1] the test system is NCI-H23 lung.
For test [2], the system named is NCI-H226 lung.
Test [3] deals with NCI-H322M lung.
The test system of test [4] is HOP-62 NSCLC.
Test [5] deals with NCI-H460 lung.
Test [6] concerns NCI-H522 lung.
In test [7] the test system is A549/ATCC NSCLC.
In test [8] the test system is 786-0 renal.
Test [9] relates to COLO 205 colon.
Test [10] has as its system DU-145 prostate.
For test [11], the system named is K-562 leukemia.
In test [12] the test system is MALME-3M melanoma.
The test system of test [13] is MDA-MB-231 breast.
For test [14], the system named is RXF 393 renal.
Test [15] relates to SF-268 CNS.
In test [16] the test system is SF-295 CNS.
Test [17] deals with SF-539 CNS.
Test [18] deals with UACC-257 melanoma.
The subject of test [19] is M14 melanoma.

This is part of a sample that, as a whole, favours compounds with a hit. Of some 83,000 tested, about 20% had one in any assay.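 Single-concentration screen, 48 h exposure, 96-well plates. Endpoint: percent growth. Below 10 = active.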 Unmarked numbers belong to inactive results. Activity calls are given as the source filed them.

Take `CCNC(=O)N1CCc2cc(OC)c(OCCc3ccc(OC)cc3)cc2C1c1ccc([N+](=O)[O-])cc1C` (stereo not given): the growth in test [1] is 21.2%; in test [2] it was 38%; in [3], 45.4%; in [4] it was 25.9%; in test [5], 2.37% (active); in test [6], -8.41% (active). Further, the growth was 11.7% in test [7]; 18.2% in test [8]; 25.8% in [9]; 20.7% in test [10]; 13.7% in test [11]; 63.8% in test [12]. For the same compound, the growth is 17.7% in test [13]; -9.58% (active) in test [14]; 32% in [15]; 10.8% in [16]; 9.83% (active) in [17]; 46.6% in [18].
For the compound `O=S(=O)(NC1c2ccccc2C[C@H]1O)c1ccc(Cl)cc1Cl` (stereo not given in full), the growth in [1] is 92.3%; in test [2] it was 93.6%; in [3], 94.6%; in [4], 103%; in [5], 101%; in test [6] it was 98.3%. In addition, the growth in [7] was 93.5%; in [8] it was 102%; in test [9], 114%; in test [10], 114%; in test [11], 95.2%; in test [12], 93.6%. Moreover, the growth was 99.5% in test [13]; 107% in test [14]; 96.7% in test [15]; 108% in test [16]; 101% in [17]; 102% in [18]. Further, the growth in test [19] is 92.3%.
For the compound `COc1ccc(C(=O)CSc2nc3c(c(Nc4ccc(S(N)(=O)=O)cc4)n2)CCCC3)cc1`, the growth was 88.1% in [1]; 98% in [2]; 107% in [3]; 115% in test [4]; 91.2% in test [5]; 91.4% in [6]. Moreover, the growth was 92.7% in [7]; 101% in test [8]; 108% in test [9]; 93.6% in [10]; 72.7% in [11]; 103% in test [12]. Moreover, the growth in test [13] was 88.1%; in test [14], 82.5%; in [15] it was 108%; in test [16] it was 90.6%; in test [17], 83.1%; in [18], 109%. In test [19], the growth was 104%.
Regarding `Cc1cccc2c3c(sc12)C(c1ccc(F)cc1)C(C#N)=C(/N=C/c1ccc(Cl)cc1)O3` (stereo not given), the growth in [1] was 19.1%; in [2], 29.9%; in test [3], 47.4%; in [4], 28%; in test [5] it was 5.27% (active); in test [6], -53% (active). For the same compound, the growth in test [7] was 21.7%; in [8], 25.6%; in test [9] it was -49% (active); in [10], 20.8%; in test [11], 7.18% (active); in test [12], 63.5%. For the same compound, the growth was 25.6% in test [13]; 2.24% (active) in [14]; 41.5% in [15]; 3.61% (active) in test [16]; -13.1% (active) in [17]; 56.4% in test [18]. Besides, the growth in test [19] was -3.44% (active).
For the compound `COc1cccc2c1CN(C(=O)c1ccc(O)c(C(=O)N3Cc4ccc(OCCC[P+](c5ccccc5)(c5ccccc5)c5ccccc5)cc4C3)c1)C2`, the growth in test [1] was 75.4%; in test [2] it was 86.9%; in test [3], 99.1%; in test [4], 102%; in [5] it was 61.4%; in [6], 78%. In addition, the growth was 101% in test [7]; 103% in test [8]; 54% in test [9]; 89.1% in test [10]; 22.6% in test [11]; 70.8% in [12]. In addition, the growth in test [13] is 86.9%; in [14] it was 104%; in test [15], 80.5%; in test [16], 76.3%; in [17] it was 64.4%; in test [18] it was 44.8%.
Regarding `Cc1ccc2sc3c(c2c1)OC(N)=C(C#N)C3c1cccc(F)c1` (stereo not given), the growth was 22.4% in [1]; -22.2% (active) in test [2]; 42.5% in [3]; 9.3% (active) in test [4]; -13.4% (active) in test [5]; -33.7% (active) in [6]. Also, the growth in test [7] is 11.5%; in test [8] it was 11.7%; in test [9], -40.3% (active); in [10], -9.41% (active); in test [11], 7.14% (active); in [12], 43.3%. Besides, the growth was 23.5% in test [13]; -30.8% (active) in test [14]; 25.8% in [15]; 1.52% (active) in [16]; -1.16% (active) in [17]; 60.8% in test [18].
Regarding `COc1ccc(CCN2C(=O)CSC2=S)cc1`, the growth in [1] is 103%; in [2] it was 115%; in [3], 99.4%; in test [4], 104%; in [5] it was 103%; in [6], 69.3%. Further, the growth in [7] is 102%; in [8] it was 87.3%; in test [9] it was 117%; in test [10], 41%; in test [11], 51.4%; in [12], 98%. The growth in [13] is 79.6%; in test [14] it was 89.7%; in test [15], 100%; in test [16], 97.6%; in test [17], 84.7%; in test [18], 98.9%.
With `c1cn2c(ccc3nc(-c4cn[nH]c4)c4c(c32)CCCC4)n1`, the growth is 69.2% in test [1]; 73.6% in test [2]; 75.8% in test [3]; 71.8% in [4]; 43.9% in [5]; 62.8% in test [6]. Moreover, the growth in test [7] is 62.5%; in test [8], 55.3%; in test [9], 95.5%; in test [10], 52%; in [11] it was 85.6%; in test [12], 29%. For the same compound, the growth in test [13] was 77.1%; in test [14] it was 43.6%; in test [15], 77.5%; in test [16] it was 42.6%; in test [17], 63.9%; in [18], 63.5%. In addition, in test [19], the growth is 32.1%.
As to `C=C(C=O)[C@@H]1CC[C@]2(CO)CC[C@]3(C)[C@H](CC[C@@H]4[C@@]5(C)CCCNC(C)(C)[C@@H]5CC[C@]43C)[C@@H]12`, the growth in test [1] was 63.5%; in test [2], 76.5%; in test [3], 95.8%; in [4] it was 88.9%; in test [5] it was 86%; in test [6] it was 77.6%. Also, the growth in [7] is 81.1%; in test [8], 94.3%; in test [9], 77.3%; in [10], 53%; in test [11] it was -1.23% (active); in [12] it was 67%. Further, the growth in test [13] is 90.8%; in test [14] it was 94.2%; in [15], 83.9%; in test [16] it was 83.1%; in [17] it was 71.8%; in test [18] it was 72.3%. Besides, the growth in test [19] was 61.3%.
As for `C=C=COc1cccc(/C(N)=N/C(N)=N/c2nc3ccccc3s2)c1`, the growth in [1] was 75.9%; in test [2] it was 83.7%; in test [3] it was 103%; in [4], 101%; in test [5], 93.9%; in test [6] it was 97%. Besides, the growth in [7] was 104%; in test [8], 90.3%; in test [9], 112%; in test [10] it was 101%; in [11], 23.5%; in [12], 93%. Besides, the growth in test [13] is 76.2%; in test [14], 104%; in test [15], 78.1%; in [16] it was 110%; in test [17] it was 70.4%; in test [18], 104%. In [19], the growth is 67.9%.
With `CCNC(=O)N1CCc2cc(OC)c(OCCc3ccc(OC)c(N)c3)cc2C1c1cc(C)c(C)cc1C` (stereo not given), the growth in test [1] was 41.8%; in [2], 44.7%; in test [3] it was 53.6%; in test [4] it was 34.2%; in test [5], 4.34% (active); in test [6], 5.26% (active). Besides, the growth was 19.6% in test [7]; 23.3% in test [8]; 55.9% in test [9]; 38.7% in test [10]; 20.5% in test [11]; 45.5% in [12]. Moreover, the growth was 53.1% in test [13]; 22.5% in test [14]; 40.7% in test [15]; 18.3% in test [16]; 26.4% in [17]; 50% in [18].
On to `COc1ccc(-n2c(SCc3n[nH]c(=S)o3)nc3ccc(Cl)cc3c2=O)cc1`, for which the growth was 99% in test [1]; 77.6% in test [2]; 97.6% in test [3]; 97.2% in [4]; 103% in test [5]; 87.6% in test [6]. For the same compound, the growth in test [7] was 97.7%; in [8] it was 94.1%; in test [9] it was 114%; in test [10], 96.3%; in test [11] it was 99.6%; in [12], 95.3%. Also, the growth in [13] is 94.6%; in test [14], 89.5%; in test [15], 92.1%; in [16], 97.3%; in test [17], 91.5%; in [18], 102%. The growth in [19] was 112%.
For `Cc1ccc(S(=O)(=O)NCCNc2nc(Nc3ccc(N4CCN(C)CC4)cc3)nc3ccsc23)cc1`, the growth in test [1] is 100%; in test [2], 104%; in test [3], 110%; in [4], 112%; in [5] it was 96.4%; in [6] it was 109%. Besides, the growth is 93.8% in test [7]; 91.3% in test [8]; 113% in [9]; 102% in test [10]; 0.196% (active) in test [11]; 117% in test [12]. Besides, the growth in [13] was 109%; in test [14], 70%; in test [15], 74.9%; in [16] it was 98.2%; in test [17], 94.9%; in [18], 107%. In test [19], the growth is 106%.
As to `Nc1nc(-c2cccc([N+](=O)[O-])c2)c(N=Nc2ccc([N+](=O)[O-])cc2Cl)s1`, the growth is 0.802% (active) in test [1]; -2.56% (active) in test [2]; 13.8% in test [3]; 21.9% in [4]; 1.77% (active) in test [5]; -3.73% (active) in test [6]. For the same compound, the growth in test [7] was 15.2%; in [8], 3.66% (active); in [9], -61.6% (active); in test [10] it was 19.6%; in test [11], 10.7%; in [12], -3.18% (active). For the same compound, the growth in test [13] was 12.2%; in [14], -31.1% (active); in [15] it was 20.5%; in test [16], -18.4% (active); in test [17] it was 16.9%; in test [18], -8.89% (active). The growth in test [19] was 4.9% (active).
Consider `COc1ccc(C(=O)Nc2ncc(Cc3ccccc3Cl)s2)cc1`, for which the growth was 17.9% in [1]; 31.7% in test [2]; 54.3% in test [3]; 39.2% in [4]; 2.79% (active) in test [5]; -37.3% (active) in test [6]. The growth is 24.3% in [7]; 28.9% in test [8]; -48.3% (active) in test [9]; 18.2% in test [10]; 7.56% (active) in test [11]; 57.1% in [12]. The growth in test [13] is 24.9%; in [14] it was -2.13% (active); in test [15], 43.3%; in test [16] it was 7.7% (active); in test [17], 2.11% (active); in test [18] it was 67%. Besides, the growth in test [19] was 15.5%.

(Values after PubChem BioAssay (NCI).)
